Results from PubChem BioAssay (NCATS).
Results filed as inconclusive are left out. Unless noted, calls come from the whole dose curve; as a rule, active = well fitted curve in either direction with a large enough effect (not every such curve was filed as active); inconclusive = small, poorly fitted or top-dose-only effect, or another doubt; inactive = flat fitted curve, though single readings scatter.

Key:
[1] = AP1 Signaling Pathway (AID 357); conditions: ME-180 AP-1-bla reporter, EGF-induced, beta-lactamase ratio, 5 h; at 17.2 µM (top of the series) unless noted;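 note: ME-180 reporter cells stimulated with EGF at its EC50 level; % is set by controls: 0 for no effect and ±100 for the full control effect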
Outline: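 Beta-lactamase reporter under AP-1 response element, ME-180 background. Stimulus: EC50 EGF. Compound exposure 5 h, 37 °C. Detection: CCF4, 2.5 h RT, 460/530 nm. Values: AC50 from titration.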

[2] = NFAT Signaling Pathway (AID 444); conditions: Jurkat NFAT-bla M1, carbachol, beta-lactamase ratio, 5 h; at 17.2 µM (top of the series) unless noted;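 note: carbachol stimulus at about its EC50 of 1 µM final; % is set by controls: 0 for no effect and ±100 for the full control effect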
Outline: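 Read-out: CCF4 FRET ratio (460 nm/530 nm) after 1 h RT dye loading, used for %activity and AC50 from titration series. Cells: Jurkat NFAT-β-lactamase/M1 line, treated with compound plus 1 uM carbachol for 5 h, 37 °C.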

[3] = Stat Signaling Pathway (AID 446); conditions: ME-180 SIE beta-lactamase reporter, IL-6 stimulated, 5 h; at 17.2 µM (top of the series) unless noted;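 note: ME-180 cervical cancer cells given 40 pM IL-6 alongside compound; SIE-controlled beta-lactamase reporter measured as 460/530 nm FRET emission ratio; % is set by controls: 0 for no effect and ±100 for the full control effect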
Outline: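 ME-180 cells carrying a SIE-driven beta-lactamase reporter are stimulated with 40 pM IL-6 for 5 h at 37C in the presence of compound. The 460/530 nm FRET substrate ratio is read after 2.5 h at RT. Data are normalised to 300 pM IL-6 and to 125 nM JAK inhibitor controls.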

[4] = biological target: Glucocorticoid receptor (Homo sapiens) (UniProt P04150); experiment: GR-GFP Redistribution (AID 450;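 active = compounds whose dose series gives a full or clear partial fitted curve of increased nuclear translocation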; note: potency is the fitted concentration of half-maximal effect)
Glucocorticoid receptor (Homo sapiens), sequence (P04150 whole entry, looked up): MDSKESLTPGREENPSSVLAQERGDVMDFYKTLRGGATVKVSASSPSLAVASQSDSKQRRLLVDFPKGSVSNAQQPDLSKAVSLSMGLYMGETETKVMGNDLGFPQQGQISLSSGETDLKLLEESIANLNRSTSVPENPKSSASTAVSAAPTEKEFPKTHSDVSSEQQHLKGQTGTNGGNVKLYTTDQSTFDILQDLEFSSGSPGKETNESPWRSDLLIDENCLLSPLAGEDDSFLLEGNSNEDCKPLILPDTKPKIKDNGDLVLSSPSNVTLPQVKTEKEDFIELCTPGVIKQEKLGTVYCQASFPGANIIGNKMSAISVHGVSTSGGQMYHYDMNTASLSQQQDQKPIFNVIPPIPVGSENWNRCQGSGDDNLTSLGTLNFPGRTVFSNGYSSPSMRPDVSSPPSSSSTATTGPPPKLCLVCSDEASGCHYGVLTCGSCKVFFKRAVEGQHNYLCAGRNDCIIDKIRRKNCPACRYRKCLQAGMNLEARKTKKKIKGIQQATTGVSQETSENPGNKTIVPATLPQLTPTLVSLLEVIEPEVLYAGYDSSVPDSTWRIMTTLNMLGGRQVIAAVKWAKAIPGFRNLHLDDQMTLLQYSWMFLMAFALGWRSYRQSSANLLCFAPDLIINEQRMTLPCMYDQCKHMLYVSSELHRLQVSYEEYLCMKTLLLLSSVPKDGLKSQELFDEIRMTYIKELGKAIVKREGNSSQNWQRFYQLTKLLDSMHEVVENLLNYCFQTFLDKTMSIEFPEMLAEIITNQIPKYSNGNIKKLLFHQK

COc1ccc(-c2nn3c(-c4ccccn4)nnc3s2)cc1OC
inactive: activity change, negative = inhibition [1] -16.2% | activity change, negative = inhibition [2] -21.8% | activity, negative = inhibition [3] -2.76% | Potency [4] > 20.6 µM

CN(C)CCNC(=O)C12CC3(C)CC(C)(CC(C)(C3)C1)C2
inactive: activity change, negative = inhibition [1] 7.28% | activity change, negative = inhibition [2] -25.2% | activity, negative = inhibition [3] 8.6% | Potency [4] > 20.6 µM

CCn1c(SCC(=O)NCc2ccco2)nnc1-c1ccc(N)cc1
inactive: activity change, negative = inhibition [1] 0.344% | activity change, negative = inhibition [2] 16.3% | activity, negative = inhibition [3] -0.962% | Potency [4] > 20.6 µM

O=C(O)c1cnn2c(C(F)(F)F)cc(-c3ccco3)nc12
inactive: activity change, negative = inhibition [1] 11% | activity change, negative = inhibition [2] 1.41% | activity, negative = inhibition [3] 16.2% | Potency [4] > 20.6 µM

CC1(C)CC(=O)C2=C(C1)N(Cc1ccco1)C(=O)C2(O)C(F)(F)F (configuration not stated)
inactive: activity change, negative = inhibition [1] 11.1% | activity change, negative = inhibition [2] -3.91% | activity, negative = inhibition [3] -2.61% | Potency [4] > 20.6 µM

COc1cccc(OC)c1C(=O)N1CCN(S(=O)(=O)c2ccc(C)cc2)CC1
inactive: activity change, negative = inhibition [1] -12.3% | activity change, negative = inhibition [2] -1.17% | activity, negative = inhibition [3] 6.68% | Potency [4] > 20.6 µM

O=C(c1ccc(-n2cnnn2)cc1)N1CCOCC1
inactive: activity change, negative = inhibition [1] 10.3% | activity change, negative = inhibition [2] -0.0644% | activity, negative = inhibition [3] 12.1% | Potency [4] > 20.6 µM

CCOC(=O)N1CCN(C(=O)c2cn(CC)c3cc(N4CCN(C)CC4)c(F)cc3c2=O)CC1
inactive: activity change, negative = inhibition [1] 8.43% | activity change, negative = inhibition [2] 7.68% | activity, negative = inhibition [3] 0.507% | Potency [4] > 20.6 µM

CCn1c(SCC(=O)O)nc2sc3c(c2c1=O)CCC3
inactive: activity change, negative = inhibition [1] 5.13% | activity change, negative = inhibition [2] -8.87% | activity, negative = inhibition [3] -5.86% | Potency [4] > 20.6 µM

Cn1c(=O)c2c(nc(NCc3ccco3)n2Cc2ccccc2Cl)n(C)c1=O
inactive: activity change, negative = inhibition [1] 16.7% | activity change, negative = inhibition [2] 2.77% | activity, negative = inhibition [3] -14.8% | Potency [4] > 20.6 µM

CCN(CC)CCCC1(CN)OCCc2ccccc21 (configuration not stated)
inactive: activity change, negative = inhibition [1] 19.8% | activity change, negative = inhibition [2] -16.2% | activity, negative = inhibition [3] 8.19% | Potency [4] > 20.6 µM

COc1ccc(/C(O)=C2/C(=O)C(=O)N(CCN3CCOCC3)C2c2ccccn2)cc1 (configuration not stated)
inactive: activity change, negative = inhibition [1] 7.11% | activity change, negative = inhibition [2] 6.7% | activity, negative = inhibition [3] 0.702% | Potency [4] > 20.6 µM

C=CCOC(=O)C1=C(C)NC(SCC(=O)N(CC)CC)=C(C#N)C1c1ccco1 (configuration not stated)
inactive: activity change, negative = inhibition [1] -27.3% | activity change, negative = inhibition [2] 6.04% | activity, negative = inhibition [3] -6.01% | Potency [4] > 20.6 µM

O=C(CSc1nnc(-c2ccccc2)c(-c2ccccc2)n1)N1CCOCC1
inactive: activity change, negative = inhibition [1] -3.06% | activity change, negative = inhibition [2] 0.00472% | activity, negative = inhibition [3] 8.97% | Potency [4] > 20.6 µM

COc1cc(C)nc(N(C)S(=O)(=O)c2ccccc2Cl)n1
inactive: activity change, negative = inhibition [1] -3.56% | activity change, negative = inhibition [2] -19.3% | activity, negative = inhibition [3] 1.54% | Potency [4] > 20.6 µM

CCOc1ccccc1C(=O)NCCCCCC(=O)O
inactive: activity change, negative = inhibition [1] -1.91% | activity change, negative = inhibition [2] 2.57% | activity, negative = inhibition [3] 6.07% | Potency [4] > 20.6 µM

Nc1nnnn1CC(=O)OCc1cccc(Br)c1
inactive: activity change, negative = inhibition [1] -12.9% | activity change, negative = inhibition [2] 14.6% | activity, negative = inhibition [3] 12.3% | Potency [4] > 20.6 µM

CN(C)CCCNCCCCNC(=O)/C=N/O
inactive: activity change, negative = inhibition [1] 5.81% | activity change, negative = inhibition [2] 11.9% | activity, negative = inhibition [3] -0.521% | Potency [4] > 20.6 µM
